Where “and” joins values, the source holds several entries; their conditions need not be identical. Equal values may be shown once. The panel holds about 83,000 compounds, 20% with a hit somewhere; the sample as a whole holds those more often.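 The test compound was applied at a single concentration to cells in 96-well plates for 48 hours, and percent growth was recorded.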 Calls of active or inactive are those of the source. Rule for the calls: active = growth percent below 10; inactive = the rest.
Key:
Assay in all cases: NCI-60 one-dose screen, 48 h (100 = growth as untreated, 0 = no growth, -100 = all killed)
Details in all cases: 10 µM unless noted
HCT-15 colon = system: HCT-15 colon
HT29 colon = system: HT29 colon
SNB-75 CNS = system: SNB-75 CNS
SNB-19 CNS = system: SNB-19 CNS
U251 CNS = system: U251 CNS
PC-3 prostate = system: PC-3 prostate
SK-MEL-5 melanoma = system: SK-MEL-5 melanoma
UACC-62 melanoma = system: UACC-62 melanoma
LOX IMVI melanoma = system: LOX IMVI melanoma
SK-MEL-28 melanoma = system: SK-MEL-28 melanoma
SK-MEL-2 melanoma = system: SK-MEL-2 melanoma
EKVX NSCLC = system: EKVX NSCLC
SN12C renal = system: SN12C renal
UO-31 renal = system: UO-31 renal
TK-10 renal = system: TK-10 renal
ACHN renal = system: ACHN renal
CAKI-1 renal = system: CAKI-1 renal
A498 renal = system: A498 renal
CCRF-CEM leukemia = system: CCRF-CEM leukemia
MOLT-4 leukemia = system: MOLT-4 leukemia

Measured: growth

O=C(NC(=S)N1CCN(c2ncnc3c2cnn3-c2ccccc2)CC1)c1ccc(F)cc1
inactive: HCT-15 colon 49.9% | HT29 colon 78% | SNB-75 CNS 53.7% | SNB-19 CNS 84.9% | U251 CNS 85.9% | PC-3 prostate 71.9% | SK-MEL-5 melanoma 56% | UACC-62 melanoma 74.2% | LOX IMVI melanoma 63.4% | SK-MEL-28 melanoma 85.6% | SK-MEL-2 melanoma 91.6% | EKVX NSCLC 86.2% | SN12C renal 64.9% | UO-31 renal 74.4% | TK-10 renal 140% | ACHN renal 79.6% | CAKI-1 renal 84.8% | A498 renal 124% | CCRF-CEM leukemia 63.2% | MOLT-4 leukemia 45.2%

CS(=O)(=O)Nc1cccc(-n2c(COc3ccc(OC(F)(F)F)cc3)nc3ccccc32)c1
inactive: HCT-15 colon 94.6% and 105% | HT29 colon 103% and 114% | SNB-75 CNS 55.4% and 95.4% | SNB-19 CNS 93.8% and 101% | U251 CNS 85% and 101% | PC-3 prostate 70.7% and 103% | SK-MEL-5 melanoma 78.8% and 106% | UACC-62 melanoma 72.3% and 107% | LOX IMVI melanoma 83.7% and 110% | SK-MEL-28 melanoma 118% and 133% | SK-MEL-2 melanoma 86% and 110% | EKVX NSCLC 86.4% and 98% | SN12C renal 113% and 115% | UO-31 renal 51.1% and 87.7% | TK-10 renal 105% and 111% | ACHN renal 81% and 109% | CAKI-1 renal 61.4% and 99.4% | A498 renal 98.2% and 127% | CCRF-CEM leukemia 93.3% and 99.8% | MOLT-4 leukemia 80.3% and 97%

CCOC(=O)/C(F)=C/C1CC1C1CCN(C(=O)OC(C)(C)C)CC1 (stereo not given)
inactive: HCT-15 colon 89.2% | HT29 colon 77.9% | SNB-75 CNS 93.9% | SNB-19 CNS 96.5% | U251 CNS 99.8% | PC-3 prostate 96.3% | SK-MEL-5 melanoma 69.3% | UACC-62 melanoma 93.6% | LOX IMVI melanoma 103% | SK-MEL-28 melanoma 119% | SK-MEL-2 melanoma 110% | EKVX NSCLC 74.4% | SN12C renal 62.6% | UO-31 renal 81.6% | TK-10 renal 104% | ACHN renal 97.4% | CAKI-1 renal 93.7% | A498 renal 127% | CCRF-CEM leukemia 104% | MOLT-4 leukemia 106%

COc1cc2cc(C(=O)N3C[C@@H](CCl)c4c3cc(OC(=O)N(CCC(=O)N3CCN(C)CC3)C3CCCCC3)c3ccccc43)[nH]c2c(OC)c1OC
active: HCT-15 colon -34.5% | HT29 colon -34.5% | SNB-75 CNS -75.7% | SNB-19 CNS -5.79% | U251 CNS -63.4% | PC-3 prostate -17.8% | SK-MEL-5 melanoma -99.2% | UACC-62 melanoma -94.5% | LOX IMVI melanoma -96.6% | SK-MEL-28 melanoma -97.5% | SK-MEL-2 melanoma -82.4% | EKVX NSCLC -78.8% | SN12C renal -82.8% | UO-31 renal -73.2% | TK-10 renal -71.3% | ACHN renal -84.6% | CAKI-1 renal -79.1% | A498 renal -19.9% | CCRF-CEM leukemia -34.3% | MOLT-4 leukemia -19.8%

CC[C@]12C=CCN3CC[C@@]4(c5ccc(OC)cc5N(C)[C@H]4[C@@](O)(C(=O)OC)[C@@H]1OC(=O)CCCC[P+](c1ccc(F)cc1)(c1ccc(F)cc1)c1ccc(F)cc1)[C@@H]32
inactive: HCT-15 colon 102% | HT29 colon 15.9% | U251 CNS 13% | PC-3 prostate 15.7% | LOX IMVI melanoma 25% | EKVX NSCLC 53% | SN12C renal 10.6% | UO-31 renal 85.9% | TK-10 renal 70.2% | ACHN renal 103% | CAKI-1 renal 73.2% | A498 renal 99.2% | CCRF-CEM leukemia 19.9% | MOLT-4 leukemia 29.1%
active: SNB-75 CNS -5.3% | SNB-19 CNS 6.61% | SK-MEL-5 melanoma -59.7% | UACC-62 melanoma -69.6% | SK-MEL-28 melanoma -54.9% | SK-MEL-2 melanoma -54%

CC(C)(C)OC(=O)N1C/C(=C\c2ccc(F)cc2)C(=O)/C(=C/c2ccc(F)cc2)C1
active: HCT-15 colon -61% | HT29 colon -87.2% | SNB-19 CNS -89.6% | U251 CNS -100% | PC-3 prostate -31.1% | SK-MEL-5 melanoma -92.3% | UACC-62 melanoma -96.1% | LOX IMVI melanoma -100% | SK-MEL-28 melanoma -95.9% | SK-MEL-2 melanoma -36.4% | EKVX NSCLC -52.6% | SN12C renal -93.7% | UO-31 renal -73.5% | ACHN renal -100% | CAKI-1 renal -37.4% | CCRF-CEM leukemia -6.19% | MOLT-4 leukemia -7.57%
inactive: SNB-75 CNS 13.2% | TK-10 renal 10% | A498 renal 97%

NS(=O)(=O)c1ccc(N2N=C(c3ccc(NC(=O)Nc4ccccc4)cc3)CC2c2ccc(Br)cc2)cc1 (stereo not given)
active: HCT-15 colon -89.1% | HT29 colon -57% | SNB-75 CNS -43.1% | SNB-19 CNS -98.2% | U251 CNS -86.2% | PC-3 prostate -45.2% | SK-MEL-5 melanoma -99.8% | UACC-62 melanoma -96.2% | LOX IMVI melanoma -100% | SK-MEL-28 melanoma -98.1% | SK-MEL-2 melanoma -75.8% | EKVX NSCLC -95.8% | SN12C renal -97.7% | UO-31 renal -97.2% | TK-10 renal -61.3% | ACHN renal -100% | CAKI-1 renal -85.4% | A498 renal -79.4% | CCRF-CEM leukemia 0.369% | MOLT-4 leukemia 9.26%
